# PubChem BioAssay AID1240 (Sanford-Burnham Center for Chemical Genomics, 2008)
# Hit rate of the full screen: of about 50,000 compounds, about 800 (1.6%) showed an effect of 50% or more. This excerpt belongs to a sample that is enriched for strong results.
# Target: Bcl-2-like protein 10 (Homo sapiens) (UniProt Q9HD36)
# Test: TR3 peptide-Bcl-B binding displacers, biochemical primary FP assay, phenotype converters (AID 1240);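 further: 0% = Bcl-B with tracer peptide and DMSO and 100% = tracer peptide lacking Bcl-B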
# Conditions: GST-Bcl-B / FITC-TR3 peptide fluorescence polarization; stronger effect = higher value; compound at 3.75 mg/L
# Sequence of Bcl-2-like protein 10 (Homo sapiens) (Q9HD36 whole entry, looked up): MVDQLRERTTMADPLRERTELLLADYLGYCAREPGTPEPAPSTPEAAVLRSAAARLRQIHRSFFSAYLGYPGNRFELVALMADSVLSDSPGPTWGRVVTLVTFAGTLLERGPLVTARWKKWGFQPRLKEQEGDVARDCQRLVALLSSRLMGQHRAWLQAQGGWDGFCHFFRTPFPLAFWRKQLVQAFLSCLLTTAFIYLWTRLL
row,Compound,displacement
1,CC(C)c1ccc(N2C(=O)NC(=O)/C(=C/c3cn(C)c4ccccc34)C2=O)cc1,145%
2,COc1ccc(/C=C2/C(=O)ON=C2c2ccccc2)cc1,13.6%
3,CCOc1cc(-c2ccc(OC)cc2)[o+]c2c1ccc1ccccc12,6.2%
4,CC(C)N1C(=O)c2cccc3c(N4CCCCC4)ccc(c23)C1=O,9.8%
5,Cc1ccc(-c2nn(-c3ccccc3)cc2C=O)o1,-0.3%
6,CCCOc1cccc(C(=O)Nc2ccc(I)cc2Cl)c1,10.7%
7,COC(=O)c1cccc(S(=O)(=O)N2CCOCC2)c1,-16%
8,CN(C)c1ccc(-c2nc3cc(NC(=O)c4cccc(Br)c4)ccc3o2)cc1,62.5%
9,CCc1ccc(-c2csc(-c3cc4cccc(OC)c4oc3=O)n2)cc1,-23.6%
10,Cc1cc2nc(-c3cc(NC(=O)COc4ccc([N+](=O)[O-])cc4)ccc3O)oc2cc1C,0.2%
11,CC(=O)n1cc(/C=C2\N=C(c3ccccc3F)OC2=O)c2ccccc21,7.6%
12,CC1=CC(=O)C=C/C1=N\OS(=O)(=O)c1ccccc1,25.4%
13,CC(=O)NC1=NC(=O)/C(=C\c2ccc(-c3ccccc3C(=O)O)o2)S1,14.5%
14,COc1ccc(/C=C2\SC(=NCc3ccccc3)N(Cc3ccccc3)C2=O)cc1C(=O)O,78%
15,O=C(NN1C(=O)/C(=C/c2ccc(O)c(O)c2)SC1=S)c1ccccc1Br,73%
16,CCOc1ccc(/C=N\NC(=O)c2ccc(Br)cc2)c(O)c1,6.9%
17,CCOC(=O)C1=C(O)/C(=C/c2ccc(OCC)cc2)SC1=Nc1ccc([N+](=O)[O-])cc1,122%
18,O=C1NC(=Nc2ccc(O)cc2)S/C1=C\c1ccc(F)cc1,7.7%
19,COc1ccc(C2=N/C(=C/c3ccccc3OC)C(=O)N2c2ccccc2)cc1,6.4%
20,COc1ccccc1/C=C/C(=O)c1ccc(F)cc1,-0.2%
21,O=C1CC(N2CCN(c3ccccc3)CC2)C(=O)N1c1ccc(I)cc1 (stereo not given),-0.8%
22,Cc1c(O)ccc2c3c(c(=O)oc12)CCC3,12.3%
23,CCOC(=O)C1=C(O)/C(=C/c2ccccc2)SC1=Nc1ccc([N+](=O)[O-])cc1,-0.9%
24,Nc1c(Cc2ccccc2)ccc2c1C(=O)c1ccccc1C2=O,10.3%
25,COc1cc(NC(=O)c2ccc(-c3ccc(Cl)cc3)o2)ccc1NC(=O)c1ccco1,-6.5%

row,Compound,displacement
1,CC(=O)Nc1ccc2sc(C)nc2c1,12.9%
2,COc1ccc(CSc2nc3ccccc3n2C)cc1F,-9.9%
3,O=C(CNc1ccc2ccccc2c1)N/N=C/c1ccc(Br)c([N+](=O)[O-])c1,-4.4%
4,CCN(CC)c1ccc(/C=C(\C#N)C(=O)Nc2ccc(OC)cc2)c(OC)c1,-6.6%
5,CC1CN(C(=O)c2ccccc2C(=O)c2ncc[nH]2)CC(C)O1 (stereo not given),-0.9%
6,Cc1ccccc1OCC(=O)Nc1ccc(I)cc1Cl,9.5%
7,Cc1cccc(N2C(=O)CC(SC(=N)N3N=C(c4cccs4)CC3c3ccc(Br)cc3)C2=O)c1 (stereo not given),5.6%
8,O=c1[nH]c(=O)n(-c2ccccc2Cl)c(O)c1C=Nc1ccc(Cl)cc1,18.6%
9,Cc1ccc(C(=O)NC(NC(=S)Nc2cccc3ccccc23)C(Cl)(Cl)Cl)cc1 (stereo not given),54.9%
10,CC1(C)OC(=O)C(=Cc2ccc(-c3ccc(Cl)cc3Cl)o2)C(=O)O1,34.4%
11,CCOc1c(Br)cc(/C=C2/C(=O)N(c3ccccc3)N=C2C)cc1OC,-0.6%
12,CCOc1ccc(Nc2cc(=O)n(C)c(=O)n2C)cc1,-4.6%
13,c1ccc(C2=C(c3ccccc3)N3CCN=C3S2)cc1,6.4%
14,Cn1c(=O)cc2c3c(c(N)ccc31)C(=O)c1ccccc1-2,139%
15,CCCCOc1ccc(C(=O)Nc2ccc(-c3nc4ncccc4o3)cc2)cc1,10.6%
16,O=C1c2ccccc2C(=O)N1c1ncc(Cc2cccc(C(F)(F)F)c2)s1,-5.8%
17,Cc1ccccc1NC(=O)C1CC(=O)N(c2ccccc2)C1 (stereo not given),6.2%
18,CC(=O)N(Cc1ccc2c(c1)OCO2)C1CC(=O)N(c2ccc(Br)cc2)C1=O (stereo not given),72.3%
19,COc1ccc(-c2cc(C(F)(F)F)n3nc(C(=O)NCc4ccco4)c(Cl)c3n2)cc1OC,-5.3%
20,Nc1nonc1C(=O)N/N=C/c1cc(Cl)cc(Cl)c1O,9%
21,COc1ccccc1NC(=O)N1CCOCC1,-6.8%
22,O=c1oc2ccc(Br)cc2cc1-c1csc(-c2cc3cc([N+](=O)[O-])ccc3oc2=O)n1,-5.4%
23,O=C(N/N=C/c1cc(Cl)ccc1OCc1c(F)cccc1Cl)c1cccnc1,-2%
24,COCCCNC(=O)/C(=C/c1ccc(-c2ccc(Br)cc2)o1)NC(=O)c1ccccc1,-6.6%
25,COc1ccc(Br)cc1C(=O)Nc1ccc(C)cc1[N+](=O)[O-],27.4%

row,Compound,displacement
1,CCSC1C(C)=C(C)C(=O)N1C(C)(C)c1cc(Cl)cc(Cl)c1 (stereo not given),21.2%
2,CC1CN(C(=O)c2cccs2)CC(C)O1 (stereo not given),3.3%
3,NS(=O)(=O)c1ccc(N/C=C/C(=O)c2ccco2)cc1,74.8%
4,CCN(CC)c1ccc(/C=C2/SC(NC(C)=O)=NC2=O)cc1,61.1%
5,COC(=O)C1=C(C)N(C)C(=O)/C1=C\c1ccc(C(=O)OC)cc1,16.4%
6,C/C(=N\NC(=O)COc1ccc(Cl)cc1Cl)c1cccnc1,1.9%
7,COC(=O)CN1C(=O)/C(=C\c2cccc(O)c2)SC1=S,0%
8,CC(=O)OC1(C#CCl)CCCCC1,-8.7%
9,N#C/C(=C\c1ccc(I)o1)c1ccccc1,-34%
10,C=CCOc1ccc(/C=C2\C(=O)C(C(=O)OC)=C(C)N2c2ccc(C)cc2)cc1,-24.7%
11,COc1ccc(OC)c(/C=C2\SC(=S)N(c3ccccc3C)C2=O)c1,158%
12,COc1ccc(C2CC(c3ccc(F)cc3)=NN2c2ccccc2)cc1OC (stereo not given),64.4%
13,Cc1nn(-c2ccccc2)c(C)c1/C=N/O,3.2%
14,O=C(/C=C/c1ccccc1)Nc1nc2ccc(Br)cc2s1,15%
15,CCOc1ccc(S(=O)(=O)N(CC(=O)NC)c2ccc(C)cc2)cc1,1.7%
16,COc1cccc(CN2CCN(C(=O)c3ccccc3OC)CC2)c1,-15.8%
17,COc1ccc(N2C(=O)/C(=C/c3ccc(-c4ccccc4[N+](=O)[O-])o3)C(=O)NC2=S)cc1,15.9%
18,CCOc1ccc(C=Nc2ccc3c(c2)nc(C)n3C)cc1,6.5%
19,CCOC(=O)C1=C(C)N=c2s/c(=C\c3ccc(OC)c(OC)c3OC)c(=O)n2C1c1ccccc1 (stereo not given),210%
20,Cc1onc(-c2ccccc2Cl)c1C(=O)Nc1sc(C)c(C)c1C#N,13.6%
21,COc1ccc(-c2cc(-c3ccc(Br)cc3)nc(N)c2C#N)cc1,70.6%
22,CCOc1ccc(NC(=O)CC2S/C(=N\N=C\c3ccc(O)c(OC)c3)NC2=O)cc1 (stereo not given),9.6%
23,COc1ccccc1N1C(=O)c2cccc3c(N4CCCC4)ccc(c23)C1=O,102%
24,CC(=O)Oc1ccc(-c2cccc(C(=O)NC(CO)C(O)c3ccc([N+](=O)[O-])cc3)c2)cc1 (stereo not given),10.4%
25,Cc1ccc([N+](=O)[O-])cc1-c1ccc(/C=C2/C(=O)NC(=O)N(c3ccccc3)C2=O)o1,82.8%

row,Compound,displacement
1,Nc1nnc(SCC(=O)N2c3ccccc3Sc3ccccc32)s1,-2%
2,Cc1onc(-c2c(F)cccc2Cl)c1C(=O)NCc1ccccn1,-5.5%
3,CCOC(=O)C(=CNc1ccccc1C(C)C)C(=O)OCC,-7.2%
4,COc1cc(/C=C2\N=C(c3ccccc3)OC2=O)cc(Br)c1OCc1c(C)no[n+]1[O-],-1.1%
5,N/C(=N\OC(=O)c1ccc(Br)cc1)c1ccc(Cl)cc1,2.2%
6,COC(=O)CSc1nc(NC(C)=O)nc(C)c1Br,4.5%
7,NS(=O)(=O)c1cccc(NC(=O)c2cc(I)ccc2Cl)c1,-1.9%
8,COc1ccc(-c2cc(C(=O)Nc3nc4ccc(S(C)(=O)=O)cc4s3)c3ccccc3n2)cc1OC,5%
9,CN(C)/C=C/C=C1C(=O)OC(C)(C)OC1=O,0.3%
10,O=C(Nc1ccc2oc(-c3cccnc3)nc2c1)c1cccc(OCc2ccccc2)c1,11%
11,COc1cc(/C=C(\C#N)c2nc3ccccc3[nH]2)ccc1OCC(=O)O,43.5%
12,CC(=O)N=c1cccc(NC(C)=O)n1O,5.8%
13,CC(C)Cc1nnc(NC(=O)Nc2ccc(Cl)c(Cl)c2)s1,3.9%
14,C#CCOC(=O)/C(=C/c1ccc(F)cc1)NC(C)=O,-8.4%
15,COc1ccc(C(=O)Nc2ccccc2C(=O)NCCCn2ccnc2)cc1,11.9%
16,CCOC(=O)C1=C(C)N=c2s/c(=C\c3ccc(O)c(OC)c3)c(=O)n2C1c1ccc(OC)cc1 (stereo not given),4.2%
17,O=C(Nc1ccc(Cl)c(Cl)c1)c1ccc([N+](=O)[O-])o1,-8%
18,C=CCN1C(=O)/C(=C\c2cn(Cc3ccc([N+](=O)[O-])cc3)c3ccccc23)C(=O)NC1=S,87.4%
19,COc1ccccc1C1=N/C(=C\c2ccc([N+](=O)[O-])cc2)C(=O)O1,27.4%
20,CCO/C=N/C1=C(C#N)C(c2ccccc2)C2=C(CC(C)(C)CC2=O)O1 (stereo not given),4.5%
21,CCOC(=O)C1=C(C)N=c2s/c(=C/c3ccc(I)o3)c(=O)n2C1c1ccccc1OC (stereo not given),14.5%
22,COc1ccc(C2=C/C(=C/c3ccc(OC)c(OC)c3)C(=O)O2)cc1,154%
23,FC(F)(F)c1nc2ccccc2n1CC#CCn1c(C(F)(F)F)nc2ccccc21,-1.1%
24,COC(=O)c1ccc(/C=C2\N=C(c3ccc(C(C)(C)C)cc3)OC2=O)cc1,11.1%
25,O=c1cc(=O)n(-c2ccccc2)c2ccccc12,-0.3%
